# Bioassay records as filed in PubChem.
# A selection follows.
# aSyn UTR act = Activators via SNCA 5'UTR binding, MLPCN. alpha-synuclein 5'UTR reporter, activators screen. activity score, % (tested at 7.5 µM), hits read low. actives 7.1% (n = 300,000). AID 1814; in the data active = activity score below about -60%
# The depositor's hits bear a star.
SMILES,aSyn UTR act
CCOc1cc(/C=C2\N=C(C)OC2=O)cc(Br)c1OCC(=O)OC,-64*
CCCCc1ccc(NC(=S)Nc2ccc(Cl)c(S(=O)(=O)N(C)C)c2)cc1,-68*
C=CCSc1ncc(-c2ccccc2)cn1,-160*
Fc1cccc(NCc2cn3ccccc3n2)c1,-97*
Cn1cccc1C(=O)OCC(=O)Nc1ccc2c(c1)OCO2,-101*
COc1ccc(C(=O)N=c2sc3c(C)ccc(OC)c3n2C)cc1,-115*
O=C(Nc1nnc(-c2ccco2)o1)c1ccc([N+](=O)[O-])s1,-71*
c1ccc2c(-c3nc(-c4ccncc4)no3)cccc2c1,-272*
O=C(CSCc1ccccc1)N=Nc1c(O)[nH]c2ccccc12,-79*
Cc1cc(/C=N\NC(=O)c2cccs2)c(C)n1-c1ccc2ncccc2c1,-145*
CN(C)c1ccc(/C=N/c2cc(-c3ccccc3)nn2-c2ccccc2)cc1,-133*
Cc1nc2cc(NC(=O)c3ccc([N+](=O)[O-])s3)ccc2s1,77
CCCC(=O)n1nc(-c2ccc(Cl)cc2)nc1SC,-84*
O=C(NC(=S)Nc1ccc(N2CCOCC2)c(Cl)c1)c1cccs1,-110*
CNC(=O)c1ccsc1NC(=O)c1ccc2c(c1)CCCC2,-214*
COc1cc(C=O)ccc1OCCOc1ccccc1[N+](=O)[O-],-103*
Nc1nc(NCc2cccs2)nn1-c1ccccc1,-67*
CCN(CC)Cc1c(O)ccc2cc(-c3nc4ccccc4n3C)c(=O)oc12,-74*
COc1ccc(C(=O)N=C2CCC(C#N)=C3c4cc(OC)c(OC)cc4CCN23)cc1,55
N#C/C(=C\c1cc(Cl)c(OCc2ccc(Cl)cc2)c(Cl)c1)C(N)=O,-143*
CC1CC1C(=O)Nc1nc2ccc(Cl)cc2s1 (stereo unspecified),-134*
CC(C)(O)C#Cc1ccc(C(=O)NC2CCCCC2)s1,-98*
Cc1ccccc1Nc1c(-c2ccc(N3CCOCC3)cc2)nc2cnccn12,-67*
COC(=O)c1c(NC(=O)c2nc3ccccc3s2)sc2c1CC(C)(C)NC2(C)C,104
CN(C)C(CNC(=O)c1cc2ccccc2oc1=O)c1ccccc1 (stereo unspecified),-162*
SMILES,aSyn UTR act
CN(c1ccc(C(=O)Nc2cccc(O)c2)cc1)S(=O)(=O)c1ccccc1,-105*
O=C(c1cccc(-c2nnc(-c3ccccc3)o2)c1)N1CCCCC1,-76*
CC1(C)C=Cc2cc(-c3coc4cc(O)cc(O)c4c3=O)cc(O)c2O1,-149*
O=C(Nc1ccccc1Cl)c1cccs1,-71*
COc1ccc(NC(=O)C2Cc3ccccc3O/C2=N\O)cc1 (stereo unspecified),-82*
Cc1ccc(CNc2ccc3c(c2)OCO3)c(C)c1,-98*
c1ccc(-c2csc(N3CCOCC3)n2)cc1,-145*
COc1ccc(OCc2cc(C(=O)NCC3CCCCO3)no2)c(Cl)c1 (stereo unspecified),-152*
COc1cc(/C=C/c2cc[n+](C)cc2)ccc1OCC(=O)Nc1ccccc1,-76*
Cc1cc(Cl)ccc1OCC(=O)Nc1ccncc1,-81*
COC(=O)c1ccc(/C=N\N2CCN(c3ccccc3)CC2)cc1,-127*
COc1ccc(/C=C/C(=O)c2ccc(Cl)s2)cc1O,-147*
CC(C)OC(=O)CSc1nc2c(cc1C#N)CCCCC2,-166*
CC(C)C(=O)Nc1nc(-c2ccc([N+](=O)[O-])cc2)cs1,-74*
Cn1nnc(NC(=O)c2ccc3ccccc3c2)n1,-63*
CCOc1ccc(Nc2nc(-c3cccnc3)cs2)cc1,-223*
COc1ccc2nc(NC(=O)CSc3nc4ccccc4o3)sc2c1,-153*
Cc1c(C(=O)Nc2ccc(Cl)cn2)oc2ccccc12,-91*
COc1ccc([C@H]2CC(=O)c3c(O)cc(O)cc3O2)cc1O,-93*
CSc1ccccc1NC(=O)c1cc(CC(C)C)on1,-178*
CCCc1cc(C(=O)Nc2nnc(C)s2)cs1,-115*
O=C(Nc1cc(Br)ccc1O)c1cc(-c2ccco2)on1,-134*
O=C1/C(=C/c2cccnc2)CCc2c1[nH]c1ccccc21,-126*
Cn1c(O)c(N=NC(=O)c2ccccc2O)c2ccccc21,-103*
Fc1ccccc1/C=N/Nc1nc2ccccc2o1,-200*
SMILES,aSyn UTR act
Nc1ccc(-c2nc3cc([N+](=O)[O-])ccc3o2)cc1,-146*
CCc1ccc(CN(C)C(=O)c2cc(COc3ccc(OC)cc3Cl)on2)nc1,-170*
COc1ccccc1OCCCOc1ccc(C)cc1Br,-139*
O=C(Nc1ccc2c(c1)OCCO2)c1cccnc1,-141*
O=C(Nc1ccccc1O)c1ccc([N+](=O)[O-])cc1,-70*
O=c1[nH]c(CN2CCN(C/C=C/c3ccccc3)CC2)nc2ccccc12,-72*
O=C(Nc1nc2c(s1)CCc1ccccc1-2)c1ccco1,-140*
Cc1ccccc1-c1nnc(SCc2ccccc2)o1,-191*
O=C(NNC(=O)c1ccccc1F)c1cccc(-n2cccc2)c1,-74*
COc1ccc(S(=O)(=O)/N=C2\C=C(Nc3ccc(O)cc3)C(=O)c3ccccc32)cc1,100
